Screening results deposited in PubChem BioAssay by National Center for Advancing Translational Sciences (NCATS).
Rows were chosen to be rich in hits. Some 12% of all compounds tested hit in one or more screens of this group.
Sm TGR inh = inhibitors of Schistosoma mansoni thioredoxin glutathione reductase. Q962Y6. purified TGR, DTNB reduction, TNB absorbance 405 nm. Potency, µM (top dose mostly 114 µM), for inactives: top-dose activity change, negative = inhibition, hits mostly inhibitors. 360,000 tested, 3% active; note: % is set by controls: 0 for no effect and ±100 for the full control effect; nearly all actives have a fitted effect of over 60% in size
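First, TGR (20 nM dispensed) and NADPH were mixed with compound. Second, a 15 min room-temperature incubation followed. Third, further NADPH and then DTNB were added to start the reaction. Finally, TNB absorbance was monitored kinetically.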
SARS PLP yeast = SARS-CoV PLP inhibition in yeast; S. cerevisiae expressing SARS-CoV PLpro, growth rescue; Potency, µM (doses to about 32.9 µM), for the others: at the top dose activity, positive = growth rescue, usual class: activators; 330,000 tested, 0.19% active; calls by dose curve; note: 0% is about no effect; nearly all actives have a fitted effect of over 55% in size
Pf growth 48h = inhibits P. falciparum growth in the first generation, 48 h; P. falciparum luciferase growth in erythrocytes, 48 h; AID 504832; 310,000 tested, 5.9% active; Potency, µM (titrated, usually from 28.7 µM), inactives show at the top dose activity change, negative = inhibition, actives largely listed as inhibitors; note: % is set by controls: 0 for no effect and ±100 for the full control effect
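Luminescence readout; reporter = integrated firefly luciferase in P. falciparum. RBC culture at 2% hematocrit, 0.1% parasitemia final, 37 C/5% CO2; decreased signal taken as growth inhibition.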
AmpC detergent = blocks E. coli AmpC beta-lactamase in detergent assay; P00811; AmpC hydrolysis of nitrocefin, absorbance 480 nm, 0.01% Triton; 370,000 tested, 0.041% active; AID 485294; Potency, µM (doses to about 114 µM), for inactives: at the top dose activity change, negative = inhibition, hits mostly inhibitors;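 note: 0% = no-compound wells and -100% = no-enzyme wells; nearly all actives have a fitted effect of over 25% in size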
Target sequence (P00811 whole entry, looked up): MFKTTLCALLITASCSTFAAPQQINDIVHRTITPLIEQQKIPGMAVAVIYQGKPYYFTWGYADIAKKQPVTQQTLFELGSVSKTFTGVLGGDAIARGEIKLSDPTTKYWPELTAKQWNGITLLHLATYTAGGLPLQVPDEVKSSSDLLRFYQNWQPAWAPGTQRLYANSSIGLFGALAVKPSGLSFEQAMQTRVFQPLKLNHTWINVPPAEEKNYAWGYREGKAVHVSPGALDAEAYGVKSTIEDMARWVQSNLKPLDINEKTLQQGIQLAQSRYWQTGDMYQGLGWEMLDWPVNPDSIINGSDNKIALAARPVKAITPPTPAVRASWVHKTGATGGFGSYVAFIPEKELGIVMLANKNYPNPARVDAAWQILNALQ
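AmpC (5.3 nM in the dispensed reagent) in 20 mM phosphate pH 7.0 with 0.01% (detergent screen) or 0.0001% Triton X-100 was preincubated with compounds for 15 min at room temperature. Nitrocefin was then added from an 800 uM solution, and hydrolysis was followed at 480 nm.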
AmpC inh no detg = AmpC beta-lactamase inhibition without detergent | AmpC nitrocefin hydrolysis, absorbance 480 nm, 0.0001% Triton | Potency, µM (highest dose often 57.1 µM), inactives show at the highest dose activity change, negative = inhibition, most hits filed as inhibitors | AID 485341 | 330,000 tested, 0.52% active;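 note: plate controls were no compound for no effect and no enzyme for full effect; nearly all actives have a fitted effect of over 20% in size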
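20 mM phosphate pH 7.0 + 0.01% (detergent screen) or 0.0001% Triton X-100; 5.3 nM AmpC reagent; cpd preinc 15 min RT; nitrocefin (800 uM stock) to start; A480 q20 s × 4 min; Activity was normalised to no-enzyme and no-compound control wells.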
Pf growth 96h = P. falciparum growth inhibition at 96 hour, primary screen for plastid delayed-death inhibitors. P. falciparum luciferase reporter growth, 96 h. Potency, µM (highest dose often 28.7 µM), inactives show at the top dose activity change, negative = inhibition, usual class: inhibitors. 320,000 tested, 6.9% active; note: % is set by controls: 0 for no effect and ±100 for the full control effect
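P. falciparum expressing integrated firefly luciferase grown in erythrocytes (2% hematocrit, 0.05% parasitemia final) with compounds for 96 hours at 37 C, 5% CO2. Growth inhibition read as loss of luminescence after adding luciferase detection reagent.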
Numbers without * were called inactive; ? = inconclusive; / = no result shown. Unless noted, calls come from the whole dose curve; as a rule, active = well fitted curve in the direction sought with a large enough effect; inconclusive = small, poorly fitted or top-dose-only effect, or another doubt; inactive = no such curve, though single readings can be large; an effect the other way counts as inactive or inconclusive. Potency is the fitted concentration of half-maximal effect.

SMILES | Sm TGR inh | SARS PLP yeast | Pf growth 48h | AmpC detergent | AmpC inh no detg | Pf growth 96h
CCN1C(=O)[C@H]2[C@@H](c3ccc(-c4ccc(C(C)=O)cc4)c(OC)c3)N3CCCC[C@@]3(C(=O)OC)[C@H]2C1=O | / | -26.9% | / | / | 191.4% | /
CN1C(=O)c2ccccc2Sc2ccc(NC(=O)N3CCN(c4ccc(F)cc4)CC3)cc21 | -20.8% | / | / | 26.2% | / | /
CCCNC(=O)c1c(CSc2ccccc2)noc1C(=O)NCc1ccccc1 | 12.6% | -0.6% | ? | 4.1% | -23.4% | 14.7µM*
Cc1ccc(NCCC(=O)c2cccs2)cc1 | 1.26µM* | -2.9% | 33.5% | -1.6% | -14.6% | -20.0%
COc1ccc(S(=O)(=O)N2CCNC(=O)C2)cc1Br | 6.1% | 1.7% | 0.0% | 0.7% | -26.7% | 0.3%
O=C(NCCCn1ccnc1)/C(=C/c1ccco1)NC(=O)c1ccco1 | -1.5% | -0.5% | 3.5% | -1.4% | -19.6% | 21.1%
CN1CCCN(C(=O)c2ccccc2Cl)CC1 | 0.0% | -0.1% | 29.3% | -2.0% | -2.7% | ?
c1cc2c(c(NC3=NCCN3)c1)CCCC2 | / | / | ? | / | / | 10.7µM*
COc1ccc(CCNC(=O)CSc2nc3ncccc3[nH]2)c(OC)c1 | 1.4% | 4.0% | -3.0% | 4.3% | -18.6% | ?
O=C(CCN1C(=O)C2C3C=CC(C3)C2C1=O)NCc1cccnc1 (configuration not stated) | -12.7% | 0.9% | 0.0% | -1.4% | -18.4% | ?
COc1ccc(N2CCN(S(=O)(=O)c3cccc4cccnc34)CC2)cc1 | 2.2% | 1.8% | / | -12.6% | -12.1% | -37.6%
Cc1nc(N2CCN(c3ccccn3)CC2)c2c(C)c(C(=O)Nc3ccc(Br)cc3C)sc2n1 | 8.3% | -19.0% | 2.94µM* | -1.0% | -17.7% | -28.1%
CCc1cccc2c(-c3ccccc3)nc(SCC(=O)Nc3ccccc3OC)nc12 | 6.1% | / | / | 18.1% | / | /
Cc1cc(C)nc(/N=C2\NC(=O)CC(C(=O)O)N2c2ccc(Cl)cc2)n1 (configuration not stated) | 2.3% | 4.4% | 14.5% | ? | 8.91µM* | -27.5%
CCOC(=O)N1CCN(S(=O)(=O)c2ccc(C(=O)N(CCCN(C)C)c3nc4ccc(CC)cc4s3)cc2)CC1 | -2.1% | -3.2% | 6.57µM* | -1.2% | 248.6% | ?
Cc1ccc(NCCC(=O)c2cccs2)cc1Cl | 3.98µM* | 0.0% | 25.4% | -3.8% | -16.5% | 157.0%
CCOC(=O)C1=C(C)NC(=O)NC1c1cc2c(cc1Br)OCO2 (configuration not stated) | -15.7% | -4.2% | 9.28µM* | ? | -3.9% | -4.4%
Cc1cc(/C=N/NC(=O)c2cccc(F)c2)c(C)n1-c1ccccc1 | -3.3% | 1.7% | 218.9% | 7.1% | -39.1% | ?
COc1cccc(CNC(=O)COC(=O)CCc2cc(OC)c(OC)c(OC)c2)c1 | -9.6% | / | -21.8% | 3.3% | 25.0% | -25.3%
CC(C)Cn1c(=O)c2ccccc2n2c(CCC(=O)Nc3cccc(Cl)c3)nnc12 | 8.6% | / | / | 14.6% | / | /
O=S(=O)(c1ccccc1)N1CCN=C1SCc1ccc(Cl)c(Cl)c1 | -1.7% | -14.2% | ? | -6.1% | -29.0% | ?
CCCOc1ccc(C(O)(CCC)CCN2CCCCC2)cc1 (configuration not stated) | 31.6µM* | 7.3% | -13.6% | ? | -5.8% | -21.8%
COc1ccc(Cn2cccc(NC(=O)Nc3cccc(OC)c3)c2=O)cc1 | -24.4% | -1.6% | 61.3% | -3.7% | -30.5% | ?
CCOc1nc(SCCOc2ccc(C)cc2)nc(N(C)C)n1 | -2.5% | -40.6% | 9.28µM* | 5.4% | 10.8% | ?
CC(=O)SC(C[N+](=O)[O-])c1cn(C(C)=O)c2ccccc12 (configuration not stated) | 4.47µM* | -43.5% | ? | 2.5% | -19.0% | ?
O=C(NCc1ccco1)c1ccc(Cn2cc([N+](=O)[O-])cn2)o1 | 51.3% | 0.3% | 8.0% | -14.7% | -24.3% | /
